# Experimental data as given in PubChem BioAssay AID485272 (The Scripps Research Institute Molecular Screening Center, 2010).
# The campaign covered roughly 330,000 compounds. About 1,300 (0.39%) were called active. This excerpt belongs to a sample that is enriched for actives. Unmarked numbers belong to inactive results.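 How the source made its calls: active means percent inhibition above a cutoff equal to the mean of all tested compounds plus 3 SD (cut at about 15% in these data); inactive means the rest.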
# Target: Protein-arginine deiminase type-4 (Homo sapiens) (UniProt Q9UM07)
# Experiment: protein arginine deiminase 4 enzyme blockade – biochemical, fluorescence polarization, 1536-well format, primary screen (AID 485272);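 further: 0% = PAD4 with RCA probe and DMSO and 100% = probe without PAD4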
# Conditions: recombinant PAD4, RCA probe fluorescence polarization; at 6.36 µM; stronger effect = higher value
# Sequence of Protein-arginine deiminase type-4 (Homo sapiens) (Q9UM07 whole entry, looked up): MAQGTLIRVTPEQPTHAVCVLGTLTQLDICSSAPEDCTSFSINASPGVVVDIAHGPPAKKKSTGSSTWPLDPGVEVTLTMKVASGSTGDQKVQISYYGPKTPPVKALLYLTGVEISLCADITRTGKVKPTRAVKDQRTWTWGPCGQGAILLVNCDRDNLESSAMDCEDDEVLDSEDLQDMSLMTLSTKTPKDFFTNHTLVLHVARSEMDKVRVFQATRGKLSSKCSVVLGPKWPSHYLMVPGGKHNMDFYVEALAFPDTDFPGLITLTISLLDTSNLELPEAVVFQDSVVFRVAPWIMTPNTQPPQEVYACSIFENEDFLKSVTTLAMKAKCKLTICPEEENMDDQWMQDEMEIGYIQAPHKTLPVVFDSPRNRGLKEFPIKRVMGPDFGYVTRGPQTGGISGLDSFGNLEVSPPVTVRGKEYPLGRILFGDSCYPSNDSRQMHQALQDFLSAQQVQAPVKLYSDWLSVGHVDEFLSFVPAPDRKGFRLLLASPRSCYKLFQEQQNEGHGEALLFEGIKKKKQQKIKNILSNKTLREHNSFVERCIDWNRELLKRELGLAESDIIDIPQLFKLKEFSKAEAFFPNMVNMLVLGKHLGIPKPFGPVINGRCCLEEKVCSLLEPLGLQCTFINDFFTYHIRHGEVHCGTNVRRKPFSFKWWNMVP
row,SMILES,inhibition
1,CN(C)N1C(N)=C(C#N)C(c2ccc(Br)cc2)C2=C1CCCC2=O (stereo unspecified),-7.04%
2,CCCCN(C)CCNC(=O)CSCc1ccc(C)cc1,-2.21%
3,O=C(Nc1ccc([N+](=O)[O-])cc1)C1(c2ccccc2)CCOCC1,-2.28%
4,Cc1ccc(N=C2NC(=O)c3cccc([N+](=O)[O-])c32)cc1,-1.46%
5,COc1ccccc1OCCC(=O)OCC(=O)NC(=O)NC(C)(C)C,6.96%
6,COc1ccccc1OCCCCCCN1CCN(C)CC1,-0.69%
7,Cc1nn(Cc2ccccc2)c(C)c1CNC(=O)c1ccc(F)c(S(=O)(=O)N2CCOCC2)c1,27.9% (active)
8,CN1c2ccc(C=O)c3c(C=O)ccc(c23)N(C)C1(C)C,54.5% (active)
9,O=C(NCCc1ccccc1Cl)C1CCC(=O)N(CCCc2ccccc2)C1 (stereo unspecified),1.05%
10,O=C1COc2ccc(S(=O)(=O)Nc3ccc(OC(F)(F)F)cc3)cc2N1,-0.73%
11,CNC(=S)NNC(=O)c1cccn(Cc2ccccc2)c1=O,-2.2%
12,Cc1ccc2[nH]c(C(=O)O)c(NC(=O)c3ccccc3[N+](=O)[O-])c2c1,4.63%
13,O=C(Nc1ccc2oc(-c3ccccc3F)nc2c1)c1ccco1,-5.36%
14,COc1ccc(N(CC(=O)NC2CCCCCCC2)S(=O)(=O)c2c(C)nn(C)c2C)cc1,-21.2%
15,CCN1CC=C2C(C#N)=C(N)C(C#N)(C#N)[C@H](c3ccoc3)[C@H]2C1,30.4% (active)
16,COc1ccc(-c2cc(C(=O)NCCCN3CCOCC3)no2)cc1,-1.77%
17,COc1ccc(NC(=O)CSc2nc3ccccc3c(=O)n2C)cc1,-0.44%
18,COc1ccc(-n2c(C)cc(C(=O)CN3C(=O)NC4(CCc5ccccc54)C3=O)c2C)cc1 (stereo unspecified),1.38%
19,Oc1ccc(-c2[nH]ncc2-c2nc3ccccc3s2)c(O)c1,3.22%
20,CC(=O)c1cccc(NC(=O)N2CCCC2C(=O)NCCC(C)C)c1 (stereo unspecified),-0.58%
21,CCC(CO)Oc1cc(NC(=O)c2cccc(F)c2)c2ncn(C(C)C)c2c1 (stereo unspecified),3.9%

row,SMILES,inhibition
1,CC(C)CNC(=O)CC(NCC(C)C)C(=O)O (stereo unspecified),-2.65%
2,COC(=O)c1cc(S(=O)(=O)N2CCN(c3cc(C)ccc3C)CC2)c[nH]1,-1.18%
3,CC(=O)NS(=O)(=O)c1ccc(N/C(N)=N/c2nc(C)cc(C)n2)cc1,-0.78%
4,Cc1ccn2cc(-c3nonc3C)cc2c1,15.3% (active)
5,O=C(NCc1ccccn1)c1ccc2nc(-c3ccco3)c(-c3ccco3)nc2c1,7.09%
6,COc1ccc(/C=C(\NC(=O)c2ccc(OCC(C)C)cc2)C(=O)OCc2ccco2)cc1,1.51%
7,CN(C)c1ccc(NC(=O)c2ccncc2)c2ccccc12,-9.99%
8,CCC(CO)Oc1cc(NC(=O)c2cccc3ccccc23)c2ncn(C(C)C)c2c1 (stereo unspecified),-7.37%
9,O=C(CCn1c(SCC(=O)c2ccccc2)nc2ccccc2c1=O)NCc1ccc(F)cc1,67.8% (active)
10,C[N+](C)(C)CCOP(=O)([O-])OC[C@H](O)CO,0.71%
11,Cc1cc(C)c2c(Cn3ccnc3)cc(=O)oc2c1,-4.75%
12,Cc1[nH]nc(-c2ccc(OCc3cnn(-c4ccccc4)c3)cc2O)c1Oc1ccc(Cl)cc1,-2.55%
13,COc1ccc(CCNS(=O)(=O)c2cc3c(cc2C)NC(=O)CO3)cc1OC,-1.01%
14,Nc1scc[n+]1Cc1cccc2cccnc12,-3.55%
15,CCOc1[nH]n(-c2ccc(Cl)cc2)c(=O)c1C=Nc1ccc(O)cc1,26.1% (active)
16,COc1ccc(S(=O)(=O)N2CCOCC2)cc1NC(=O)COc1ccccc1,6.68%
17,Cc1ccc(C(=O)CSc2nc3ccccc3c(=O)n2N)o1,28.9% (active)
18,COc1ccccc1CNC(=O)C1CCN(S(C)(=O)=O)CC1,3.16%
19,O=S(=O)(Cc1cc(Cl)nc(-c2cccnc2)n1)c1ccccc1,-1.95%
20,Cn1c(NC(=O)c2ccccc2)nc2ccccc21,-1.36%
21,Cc1[nH][nH]c(=O)c1C(c1ccc(-c2ccc(Cl)cc2)o1)c1c(C)[nH][nH]c1=O,20.2% (active)

row,SMILES,inhibition
1,Cc1cc(C(=O)CSc2nc(N)cc(=O)[nH]2)c(C)n1CCc1ccc(Cl)cc1,23.8% (active)
2,COc1ccc(C2(O)C(=O)Nc3ccccc32)cc1 (stereo unspecified),0.37%
3,C#CCOCCOCCOCCNc1nc(N2CCN(C(=O)C([C@@H](C)O)n3cc([C@@H](N)CCCCN)nn3)CC2)nc(N2CCN(C(=O)[C@H](CCCCN)n3cc(CN)nn3)CC2)n1 (stereo partly specified),4.78%
4,Cc1c2cnn(CC(=O)NCc3ccccn3)c(=O)c2c(C)n1Cc1ccc(Cl)cc1,1.37%
5,CC(=O)Nc1ccc(N2C(=O)CCC2=O)cc1C,1.44%
6,N#C/C(=C(/O)Cc1cccc2ccccc12)c1nc2ccccc2s1,-0.3%
7,CCOC(=O)N1CCN(C(=O)c2ccccc2N(Cc2ccccc2)S(=O)(=O)c2ccc(OC)cc2)CC1,-4.41%
8,CCOc1cc2c(cc1OCC)C(C(=O)O)C(c1ccc(OC)c(O)c1)N(C)C2=O (stereo unspecified),-1.73%
9,COc1ccc(S(=O)(=O)N2CCCCCC2)cc1C(=O)OCC(=O)Nc1cc(C)on1,-6.43%
10,CCOc1ccc(C2NC(=S)NC3=C2CCc2ccccc23)cc1 (stereo unspecified),-0.5%
11,Oc1c(C=Nc2cccc3nsnc23)ccc2ccccc12,39.1% (active)
12,COc1cc(/C=C2/C(=O)NN(c3cccc(Cl)c3)C2=O)cc(Br)c1O,-6.98%
13,Cc1cc(C)cc(NC(=O)CN2C(=O)c3ccccc3C2=O)c1,4.21%
14,Cc1nc(C)c(C(=O)Nc2ccc(C)c(F)c2)o1,-0.93%
15,Cc1ccc(F)cc1NC(=O)Cc1nn(C)c(=O)c2ccccc12,-6.33%
16,O=C(N/C(=C\c1ccc([N+](=O)[O-])cc1)C(=O)N1CCCCC1)c1ccco1,2.37%
17,O=c1[nH]n(-c2ccc([N+](=O)[O-])cc2)c(=O)c2ccccc12,31.3% (active)
18,Cc1cc(NS(=O)(=O)c2ccc(NC(=S)NC(=O)c3ccc(F)cc3Cl)cc2)no1,-2.99%
19,CC(C)Oc1ccc(S(=O)(=O)N2CCOCC2)cc1NC(=O)C1CSC2(C)CCC(=O)N12 (stereo unspecified),-1.2%
